Columns and labels:
Test in all cases: PBM binding z-score (relative to random genomic background probes); higher = stronger binding; sequences stand for … in GC…GCGATTGACAGCGTAGAATGAAGG
[1] = test system: RARb homodimer (NR concentration 270 nM)
How it was run: (§1)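 Custom Agilent 4×180K protein-binding microarrays carried double-stranded probes. Their 34-nt variable regions held direct-repeat seeds, single-nucleotide variants, half-site ablations and random human genomic background sequences. Arrays were incubated 1 h with ligand-free nuclear receptor dimers in PBS pH 7.4, 2% milk, 0.02% Triton X-100, 1 mM DTT, 0.2 mg/mL BSA and 0.4 mg/ml salmon testes DNA. Antibodies against each partner (one per run) detected binding, and scanned fluorescence was regression-normalized. Binding z-scores use random background probes as reference.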

[2] = test system: RARg:RXRa (NR concentration 270 nM, RXRa partner concentration 90 nM)
How it was run: as §1

[3] = test system: RARg homodimer (NR concentration 270 nM)
How it was run: as §1

[4] = test system: RXRa DBDmut IVT, anti-RXR (DBD mutation: RXRa K156A/R161A, NR concentration 90 nM)
How it was run: as §1

[5] = test system: RXRa homodimer (NR concentration 180 nM)
How it was run: as §1

[6] = test system: THRa:RXRa (NR concentration 90 nM, RXRa partner concentration 90 nM)
How it was run: as §1

[7] = test system: THRa homodimer (NR concentration 90 nM)
How it was run: as §1

[8] = test system: VDR homodimer (NR concentration 270 nM)
How it was run: as §1

Sequence	PBM binding z-score [1]	PBM binding z-score [2]	PBM binding z-score [3]	PBM binding z-score [4]	PBM binding z-score [5]	PBM binding z-score [6]	PBM binding z-score [7]	PBM binding z-score [8]
CCTTACGGGTCAAGAGGTTATAGCACGACGAGCG	3.87	6.11	4.75	0.748	6.11	2.92	0.0618	1.17
CCCTACGGGTCACGAGGTTATAGCACGACGAGCG	4.13	6.2	5.6	1.19	7.45	3.59	1.02	1.66
CAAACTTGGTCAAAGGTCAAAGTCGAGCCAACCA	4.86	7.37	6.36	1.58	8.93	3.89	0.672	2.28
ATCTCTAGGTAACCAAGTACAGTGAATGCCGAAC	0.221	0.424	0.577	0.152	0.115	0.827	0.385	0.365
CGAACTTGGTCAGAACAGGACAGTGAAGGATGAT	0.311	0.432	0.829	-0.105	0.172	1.09	-0.102	-0.116
CCTTACGGGTCACAGACAGGTTATAGCATTTGGA	3.16	5.97	4.84	1.77	5.47	3.03	0.316	0.727
ATCTCTAGGTGACCAAGTTCAGTGAATGCCGAAC	1.77	1.24	1.38	0.521	0.867	1.5	0.429	2.22
TCGAGTAGGTTACCAATGGCGCATTCAGCTTTCT	0.00418	0.036	0.0712	0.461	0.351	-0.246	-0.453	-0.613
ATCTCTAGGTAACACTCAGTTCAGTGAAGAACGC	1.27	0.926	0.875	1.05	0.63	1.64	1.38	2.25
TCAGACACGTGAAGGTAACTCAGGTACGCAGTCG	0.104	0.176	0.219	1.06	0.661	1.21	-0.125	0.218
ATATGTAGGTTACATCCGGGTCATTTAGGCTATG	2.76	3.59	1.81	1.21	3	3.7	2.55	2.98
ACGATTAGTTGAGACGAGGGCAACCGATAGGTTG	0.939	0.385	0.643	-0.112	0.354	2.41	-0.196	0.605
CCTATTAGTTGACCATAAGGGAAACCGAAGCTCG	0.512	0.264	0.552	0.71	0.398	0.545	0.494	0.692
AATCAAAGTTCAGGACGAGGTAACGTAAAGCACG	3.22	4.66	4.55	2.68	2.92	3.92	1.58	2.06
ATATGTAGGTTATCGGATCATTCAGTTTGCGCAT	0.853	0.837	0.866	0.702	1.12	0.794	0.624	0.764
GGACCGAGGGCAAGTTGATAGCAGAGTTTGATGG	1.43	1.78	2.07	2.06	0.783	0.968	-0.0674	1.67
TCGAGTAGGTTAGGGGGATTCAGAATGGCGTCGA	0.809	0.0898	0.376	0.668	0.485	0.871	1.01	0.42
CCGACTGGGGAATAAGGTTACCATAAGCCAGCCC	1.02	0.435	0.223	-0.297	0.812	2.03	1.18	-0.0686
TTACCAAGGTGAGCTGAGGTCGTTGATCCAACTC	1.78	1.24	1.11	0.206	1.53	4.79	1.88	2.5
ATATGTAGGTTACATCCGTGTCATTCAGGCTATG	1.2	1.59	1.21	1.02	1.08	1.4	0.344	0.511
GCTGCTAGGTCAGGTTGGACAGCTAACGGGTACG	2.35	2.56	3.42	0.208	1.06	1.69	0.46	0.386
CCTGCTCGGTCATGGTCAGCTAATCTACAGTATG	1.93	1.91	2.66	0.361	0.252	0.067	-0.311	-0.527
CGAACTAGGTCAGAACAGGGCAGTGAAGGATGAT	2.52	2.65	3.35	0.463	1.28	2.69	0.148	0.0633
CCAACTGGGCCAAAGGTCATTGATTCCAATGCTC	4.44	5.57	4.82	1.61	5.9	3.07	0.791	2.39
AGAATGAGGTTATACGTAGATCAAGGAAGAAAGT	0.606	1.96	1.11	1.82	2.3	2.04	0.406	0.854
ATATGTTGGTTACATCCGGGTCATTCAGGCTATG	2.54	1.79	1.29	0.674	2.18	3.16	2.45	2.26

Sequence	PBM binding z-score [1]	PBM binding z-score [2]	PBM binding z-score [3]	PBM binding z-score [4]	PBM binding z-score [5]	PBM binding z-score [6]	PBM binding z-score [7]	PBM binding z-score [8]
CAAACTAGGACAAGAGGTCAAAGTCCGCTTCCCG	4.38	5.63	4.63	2.33	6.3	3.92	1.89	4.42
TAGTCTAGGTCATTGGGCCAGTATAGTACGCATC	3.08	3.92	4.79	1.95	3.26	3.32	1.55	1.87
CGTCCATGGTCAGAGAGGTCAGTGAATGCCGAGT	4.09	3.16	4	0.839	2.97	2.58	0.835	2.63
TATACAGGGTCAGAGGCCAGAGTACGAATGTCGA	3.01	4.21	4.27	1.39	4.32	2.74	0.817	2.2
TAGCCTAGGTCAGATCGGGCCAGTATTCGCTATA	2.1	2.86	3.71	-0.442	1.37	4.14	-0.138	-0.518
TGTCAAAGTTCAAAGGTAACGAAAGTATCCACAC	3.89	6.36	6.02	4.4	7.81	2.97	0.0782	4.73
CGTCACAGTTCAAGGTAACGTAACAGAAAGCAGC	1.63	2.45	2.53	2.69	2.14	2.24	1.24	1.53
ACTATTAGTTGAGACGAGAGCAACCGATAGGTTG	-0.441	0.044	0.359	-0.00279	0.11	-0.0893	-0.555	-0.215
ATGGAAAGGTCGAAGGTGAGTATACCCACCCGAA	2.68	4.21	3.87	0.318	4.97	2.3	0.00488	0.714
CAAACTAGGCCAAGAGGTCAAAGTCCGCTTCCCG	4.79	5.84	5.21	2.07	6.52	3.75	1.81	3.94
TCTATTAGTTGAATGGCAACCGACGAGTCCGTTT	0.038	0.299	0.139	1.73	0.383	-0.116	0.299	1.28
GATACAGGGTCAGCTAGGGGCCAGAGTATGGAAA	3.52	6.94	4.94	1.25	4.43	3.62	0.639	0.774
CCTCGGAGGACAGAAGGTCATAGCTGTCCGCTTT	3.97	4.4	3.92	0.657	3.43	2.95	0.318	1.45
ACAGAAAGGTGATGAAGGTAACTCAGGCTATCAT	0.99	1.18	1.35	0.11	1	1.44	0.0697	-0.00913
CCTTACGGGTCACTGACTGGTTATAGCATTTGGA	3.06	5.04	4.61	1.84	4.93	2.52	0.498	1.03
CCAGACAGGTGAGAAGGTTACTCAGCCTCGATTA	1.63	1.67	1.13	0.518	1	0.657	0.115	0.152
ATCGAAAGGTCGAGGTGAGTATAGAGAAAGGGAA	2.86	4.31	4.51	0.657	4.3	2.81	0.624	0.373
AGTCAAAGTTCAGGACGAGGTGACGTAAAGCACG	3.64	5.69	5.15	3.18	3.53	3.93	1.83	2.66
GGAACGAGGGCAACTTGATAGCAGAGTTTGATGG	1.42	1.7	2.17	2.2	1.13	1.26	0.0506	1.35
ACTATTAGTTGAATTAGGGCAACCGATACGACGC	0.778	0.551	0.997	0.675	0.283	1.54	0.513	0.497
ACTCGGAGGACATAGGTCAGAGCTACGCCAGTGA	2.6	3.03	2.28	0.527	2.26	2	0.0623	0.202
TCATATAGGTAAAAGGTGAAAGCCGGTGTGGTAA	1.74	2.11	0.955	1.45	2.92	1.56	8.19e-05	-0.0743
GCATACAGGTAATACAAGGTGAAAGTCCGATTGT	1.04	0.773	0.617	0.25	0.894	4.17	1.16	0.161
GCTAGCAGGCCATTTGGGTCACGCAATGACGGGC	2.27	1.79	1.75	-0.208	1.68	2.54	1.19	0.28
GCTTGGAGGACAAGGTCAGAGCTTTGTCCGTAGA	3.25	3.03	3.61	0.782	2.37	3.02	1.46	0.256
GCTGCTTGGTCAGGTTGGTCAGCTAACGGGTACG	0.727	-0.088	0.0673	0.0173	-0.438	-0.199	0.0955	0.00601
